From PubChem BioAssay (EPA / NIEHS) come the findings set out here.

Experiment [1] deals with human Adrenergic, Beta 3 Receptor (Adrb3), ADRB3 (gene 155) (UniProt P13945). As to the kind of experiment: NVS_GPCR_hAdrb3: NovaScreen (NVS) G Protein-Coupled Receptor Assay for human Adrenergic, Beta 3 Receptor (Adrb3) (AID 2283262). The procedure, abridged: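 Membranes from SK-N-MC cells pretreated with isoproterenol and 8-bromo-cAMP were used in a radioligand competitive displacement binding assay. Binding was read by filter-based scintillation counting 1 hour after dosing. Primary screening was in duplicate at 25 uM, with concentration series in follow-up.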

The target of experiment [2] is human Serotonin, 5-Hydroxytryptamine Receptor 7 (5HT7), HTR7 (gene 3363) (UniProt P34969). Briefly: NVS_GPCR_h5HT7: NovaScreen (NVS) G Protein-Coupled Receptor Assay for human Serotonin, 5-Hydroxytryptamine Receptor 7 (5HT7) (AID 2283255).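 Note: hits reduce specific radioligand binding relative to DMSO.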 An outline of the steps:
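Radioligand displacement on membranes from CHO cells expressing human 5HT7, 1 h incubation, filter-based scintillation counting. Primary screen used a single 25 uM concentration in duplicate; actives were followed up in concentration series.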

Experiment [3] deals with human Adrenergic, Alpha 2c Receptor (Adra2C), ADRA2C (gene 152) (UniProt P18825). As to the kind of experiment: NVS_GPCR_hAdra2C: NovaScreen (NVS) G Protein-Coupled Receptor Assay for human Adrenergic, Alpha 2c Receptor (Adra2C) (AID 2283259). An outline of the steps:
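Radioligand binding on Sf9-expressed receptor membranes, 1 h after chemical dosing, filter-based scintillation read-out. Loss of binding fitted positively versus DMSO; primary duplicate screen at 25 uM, actives retested in concentration series.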

The target in experiment [4] is human Dopamine Receptor D4.4 (DRD4.4), DRD4 (gene 1815) (UniProt P21917). As to the kind of experiment: NVS_GPCR_hDRD4.4: NovaScreen (NVS) G Protein-Coupled Receptor Assay for human Dopamine Receptor D4.4 (DRD4.4) (AID 2283264). An outline of the steps:
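Radioligand displacement on human DRD4.4 from CHO-derived membranes, 1 hour incubation, bound counts read by filtration and scintillation. Primary screen in duplicate at 25 uM; actives followed up in concentration series.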

In experiment [5] the target is human Adenosine A2a Receptor (AdoRA2a), ADORA2A (gene 135) (UniProt P29274). Briefly: NVS_GPCR_hAdoRA2a: NovaScreen (NVS) G Protein-Coupled Receptor Assay for human Adenosine A2a Receptor (AdoRA2a) (AID 2283256). The procedure, abridged:
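Radioligand displacement on HEK293-derived membrane protein, cell-free; filter-based scintillation counting 1.5 hours after dosing, loss of signal vs DMSO. Single-point duplicate screen at 25 uM, actives retested in concentration series.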

The target in experiment [6] is human Adrenergic, Alpha 2A Receptor (Adra2A), ADRA2A (gene 150) (UniProt P08913). As to the kind of experiment: NVS_GPCR_hAdra2A: NovaScreen (NVS) G Protein-Coupled Receptor Assay for human Adrenergic, Alpha 2A Receptor (Adra2A) (AID 2283257). An outline of the steps: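 Radioligand filter-binding was run on HT29-derived membranes, cell-free, read by scintillation counting 1 h after dosing. Primary screening was in duplicate at 25 uM, with concentration series in follow-up. Loss of signal versus DMSO indicates displacement.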

The target in experiment [7] is human Adrenergic, Beta 1 Receptor (Adrb1), ADRB1 (gene 153) (UniProt P08588). Briefly: NVS_GPCR_hAdrb1: NovaScreen (NVS) G Protein-Coupled Receptor Assay for human Adrenergic, Beta 1 Receptor (Adrb1) (AID 2283258). An outline of the steps:
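Cell-free radioligand displacement on receptor from human neuroepithelioma cells; 2 h after dosing, filter-based scintillation counting. Primary screen in duplicate at 25 uM, actives retested in concentration series; loss of signal vs DMSO baseline.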

The target in experiment [8] is Beta-2 adrenergic receptor (Homo sapiens) (UniProt P07550). As to the kind of experiment: NVS_GPCR_hAdrb2: NovaScreen (NVS) G Protein-Coupled Receptor Assay for human Adrenergic, Beta 2 Receptor (Adrb2) (AID 2283261). An outline of the steps: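 Filter-based radioligand binding using receptor prepared from CHO cells, 1 h incubation, scintillation counting. Primary screen in duplicate at 25 uM, actives retested in concentration series; loss of binding relative to DMSO.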

Experiment [9] addresses human Dopamine Receptor D2 (DRD2), DRD2 (gene 1813) (UniProt P14416). Briefly: NVS_GPCR_hDRD2s: NovaScreen (NVS) G Protein-Coupled Receptor Assay for human Dopamine Receptor D2 (DRD2) (AID 2283266). An outline of the steps:
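Radioligand displacement used human DRD2 membranes extracted from CHO cells and was read by filter-based scintillation counting after 1.5 hours. Primary screening was in duplicate at 25 uM. Loss of signal versus DMSO was fitted, with concentration series in follow-up.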

The target in experiment [10] is human Endothelin Receptor Type A (ETA), EDNRA (gene 1909) (UniProt P25101). As to the kind of experiment: NVS_GPCR_hETA: NovaScreen (NVS) G Protein-Coupled Receptor Assay for human Endothelin Receptor Type A (ETA) (AID 2283265). An outline of the steps: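 Cell-free radioligand displacement using SH-SY5Y-derived protein, 3 h incubation, filter-based scintillation counting. Primary screen in duplicate at 25 uM; actives then run in concentration-response up to 50 uM; loss of binding fitted versus DMSO.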

Inconclusive results are not listed. Calls of active or inactive are those of the source. Rule for the calls: active = hit-call score of the fitted dose curve at least 0.9, where 1 is the maximum; inconclusive = response in the unintended direction; inactive = score below 0.9.

Chain of human Adrenergic, Alpha 2c Receptor (Adra2C), ADRA2C (gene 152) (P18825 whole entry, looked up): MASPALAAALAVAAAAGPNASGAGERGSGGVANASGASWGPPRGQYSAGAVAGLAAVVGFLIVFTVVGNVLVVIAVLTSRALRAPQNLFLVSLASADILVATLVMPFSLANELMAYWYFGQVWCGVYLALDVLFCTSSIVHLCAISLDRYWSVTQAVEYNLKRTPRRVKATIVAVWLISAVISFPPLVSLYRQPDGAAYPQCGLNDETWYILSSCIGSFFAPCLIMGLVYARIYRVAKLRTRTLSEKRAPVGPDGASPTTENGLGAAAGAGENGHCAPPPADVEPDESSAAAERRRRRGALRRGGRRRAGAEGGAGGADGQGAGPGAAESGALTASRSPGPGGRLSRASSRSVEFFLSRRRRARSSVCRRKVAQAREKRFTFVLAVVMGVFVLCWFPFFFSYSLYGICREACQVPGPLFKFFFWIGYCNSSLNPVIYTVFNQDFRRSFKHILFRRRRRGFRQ
Chain of human Serotonin, 5-Hydroxytryptamine Receptor 7 (5HT7), HTR7 (gene 3363) (P34969 whole entry, looked up): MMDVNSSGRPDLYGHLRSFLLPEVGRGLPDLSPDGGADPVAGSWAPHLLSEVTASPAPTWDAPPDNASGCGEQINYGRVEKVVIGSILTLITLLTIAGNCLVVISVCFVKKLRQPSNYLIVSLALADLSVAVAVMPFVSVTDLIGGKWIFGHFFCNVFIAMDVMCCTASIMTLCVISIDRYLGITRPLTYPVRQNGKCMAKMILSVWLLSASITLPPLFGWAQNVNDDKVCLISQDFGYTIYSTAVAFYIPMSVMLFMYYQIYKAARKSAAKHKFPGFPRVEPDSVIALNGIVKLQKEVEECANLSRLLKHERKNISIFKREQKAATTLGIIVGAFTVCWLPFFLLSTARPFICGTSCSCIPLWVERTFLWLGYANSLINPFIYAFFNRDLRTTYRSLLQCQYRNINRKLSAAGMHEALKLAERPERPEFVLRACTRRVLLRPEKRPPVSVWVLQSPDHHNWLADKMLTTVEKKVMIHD
Chain of human Dopamine Receptor D4.4 (DRD4.4), DRD4 (gene 1815) (P21917 whole entry, looked up): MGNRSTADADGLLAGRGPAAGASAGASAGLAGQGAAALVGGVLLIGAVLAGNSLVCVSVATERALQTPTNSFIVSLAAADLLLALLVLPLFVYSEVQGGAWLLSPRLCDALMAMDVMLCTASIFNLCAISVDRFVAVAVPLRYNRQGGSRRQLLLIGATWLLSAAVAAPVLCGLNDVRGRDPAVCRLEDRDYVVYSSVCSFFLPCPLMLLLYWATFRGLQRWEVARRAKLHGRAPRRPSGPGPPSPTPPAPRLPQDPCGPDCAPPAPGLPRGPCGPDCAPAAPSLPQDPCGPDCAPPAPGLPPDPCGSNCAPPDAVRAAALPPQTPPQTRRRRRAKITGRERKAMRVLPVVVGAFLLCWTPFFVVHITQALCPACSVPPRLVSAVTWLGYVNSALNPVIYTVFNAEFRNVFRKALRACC
Chain of human Adenosine A2a Receptor (AdoRA2a), ADORA2A (gene 135) (P29274 whole entry, looked up): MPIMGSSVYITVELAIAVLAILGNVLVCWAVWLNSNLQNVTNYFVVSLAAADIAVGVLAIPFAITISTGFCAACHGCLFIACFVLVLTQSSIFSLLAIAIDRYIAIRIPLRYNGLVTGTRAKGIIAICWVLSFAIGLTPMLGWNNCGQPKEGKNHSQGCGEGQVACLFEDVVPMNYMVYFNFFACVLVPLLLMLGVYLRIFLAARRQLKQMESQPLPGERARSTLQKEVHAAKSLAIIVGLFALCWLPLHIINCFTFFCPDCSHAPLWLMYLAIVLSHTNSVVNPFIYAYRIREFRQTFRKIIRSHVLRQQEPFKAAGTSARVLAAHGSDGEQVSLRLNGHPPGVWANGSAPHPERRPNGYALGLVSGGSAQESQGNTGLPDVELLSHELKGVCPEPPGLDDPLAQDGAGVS
Chain of human Adrenergic, Beta 3 Receptor (Adrb3), ADRB3 (gene 155) (P13945 whole entry, looked up): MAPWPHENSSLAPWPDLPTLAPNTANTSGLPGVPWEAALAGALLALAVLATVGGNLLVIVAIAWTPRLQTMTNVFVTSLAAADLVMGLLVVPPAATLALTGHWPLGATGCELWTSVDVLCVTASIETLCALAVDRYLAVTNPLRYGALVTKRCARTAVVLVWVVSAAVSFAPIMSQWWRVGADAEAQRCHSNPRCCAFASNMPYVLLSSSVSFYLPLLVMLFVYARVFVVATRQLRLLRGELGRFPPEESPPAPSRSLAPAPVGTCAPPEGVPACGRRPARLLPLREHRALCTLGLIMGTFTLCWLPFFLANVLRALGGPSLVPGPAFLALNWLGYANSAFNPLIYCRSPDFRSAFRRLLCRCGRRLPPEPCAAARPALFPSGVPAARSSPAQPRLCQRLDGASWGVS
Chain of human Dopamine Receptor D2 (DRD2), DRD2 (gene 1813) (P14416 whole entry, looked up): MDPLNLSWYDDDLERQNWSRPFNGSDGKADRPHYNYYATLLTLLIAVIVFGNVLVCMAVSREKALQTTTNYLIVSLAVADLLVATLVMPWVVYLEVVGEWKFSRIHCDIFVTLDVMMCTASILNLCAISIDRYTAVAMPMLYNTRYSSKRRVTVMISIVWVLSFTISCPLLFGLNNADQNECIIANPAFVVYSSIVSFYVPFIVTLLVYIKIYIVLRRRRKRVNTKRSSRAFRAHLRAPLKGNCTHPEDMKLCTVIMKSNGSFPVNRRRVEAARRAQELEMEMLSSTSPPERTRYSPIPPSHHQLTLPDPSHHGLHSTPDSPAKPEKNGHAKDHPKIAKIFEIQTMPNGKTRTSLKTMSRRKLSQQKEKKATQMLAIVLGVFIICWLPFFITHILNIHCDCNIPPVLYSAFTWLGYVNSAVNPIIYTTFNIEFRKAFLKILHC
Chain of Beta-2 adrenergic receptor (Homo sapiens) (P07550 whole entry, looked up): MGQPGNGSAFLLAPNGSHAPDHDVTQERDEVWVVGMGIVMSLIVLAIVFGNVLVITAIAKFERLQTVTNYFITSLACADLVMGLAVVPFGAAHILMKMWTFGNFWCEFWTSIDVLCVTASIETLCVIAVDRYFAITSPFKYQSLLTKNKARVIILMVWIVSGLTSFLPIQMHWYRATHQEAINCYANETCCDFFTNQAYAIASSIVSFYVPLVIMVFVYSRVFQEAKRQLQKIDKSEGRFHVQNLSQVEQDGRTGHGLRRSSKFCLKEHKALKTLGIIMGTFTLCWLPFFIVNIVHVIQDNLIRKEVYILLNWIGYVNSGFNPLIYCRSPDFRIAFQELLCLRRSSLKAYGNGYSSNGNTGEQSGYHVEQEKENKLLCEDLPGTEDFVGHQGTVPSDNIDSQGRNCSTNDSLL
Chain of human Endothelin Receptor Type A (ETA), EDNRA (gene 1909) (P25101 whole entry, looked up): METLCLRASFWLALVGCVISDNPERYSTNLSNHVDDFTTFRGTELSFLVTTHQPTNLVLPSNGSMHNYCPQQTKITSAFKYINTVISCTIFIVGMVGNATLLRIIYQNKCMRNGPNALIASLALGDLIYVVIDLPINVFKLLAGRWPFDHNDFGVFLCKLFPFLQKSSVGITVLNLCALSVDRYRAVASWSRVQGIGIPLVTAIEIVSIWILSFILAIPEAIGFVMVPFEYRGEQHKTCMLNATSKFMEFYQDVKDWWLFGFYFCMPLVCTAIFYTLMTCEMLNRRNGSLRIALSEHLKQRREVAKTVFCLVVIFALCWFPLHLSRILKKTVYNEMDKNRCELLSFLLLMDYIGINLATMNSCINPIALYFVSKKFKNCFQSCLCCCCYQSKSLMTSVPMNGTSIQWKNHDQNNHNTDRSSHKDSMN
Chain of human Adrenergic, Beta 1 Receptor (Adrb1), ADRB1 (gene 153) (P08588 whole entry, looked up): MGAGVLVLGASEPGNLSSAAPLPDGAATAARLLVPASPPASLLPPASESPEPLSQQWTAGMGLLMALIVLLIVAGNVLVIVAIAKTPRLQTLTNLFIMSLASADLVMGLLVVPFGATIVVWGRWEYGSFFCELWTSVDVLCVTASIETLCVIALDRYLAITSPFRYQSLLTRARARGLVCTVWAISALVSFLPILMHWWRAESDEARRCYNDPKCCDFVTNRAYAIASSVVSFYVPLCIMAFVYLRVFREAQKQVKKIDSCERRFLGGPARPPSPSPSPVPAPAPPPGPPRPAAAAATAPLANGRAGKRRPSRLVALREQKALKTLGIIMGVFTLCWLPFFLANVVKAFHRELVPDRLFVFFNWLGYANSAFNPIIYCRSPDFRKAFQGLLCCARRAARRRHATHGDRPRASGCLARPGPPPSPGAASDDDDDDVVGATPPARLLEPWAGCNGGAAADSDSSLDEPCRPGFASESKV
Chain of human Adrenergic, Alpha 2A Receptor (Adra2A), ADRA2A (gene 150) (P08913 whole entry, looked up): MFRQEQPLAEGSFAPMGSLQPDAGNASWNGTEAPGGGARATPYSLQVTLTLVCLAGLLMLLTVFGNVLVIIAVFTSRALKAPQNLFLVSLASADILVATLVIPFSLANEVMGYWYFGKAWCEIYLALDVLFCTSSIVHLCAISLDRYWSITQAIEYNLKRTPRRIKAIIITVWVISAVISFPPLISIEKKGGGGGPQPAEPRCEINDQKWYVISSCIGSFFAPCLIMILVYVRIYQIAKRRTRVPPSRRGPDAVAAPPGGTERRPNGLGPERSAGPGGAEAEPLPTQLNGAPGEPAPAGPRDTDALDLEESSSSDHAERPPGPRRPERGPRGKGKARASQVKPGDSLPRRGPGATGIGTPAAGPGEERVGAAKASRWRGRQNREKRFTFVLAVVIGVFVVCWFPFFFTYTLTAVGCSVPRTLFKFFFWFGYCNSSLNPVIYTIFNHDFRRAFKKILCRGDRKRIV

For the molecule `O=C(CCCN1CCC(O)(c2ccc(Cl)cc2)CC1)c1ccc(F)cc1`, the call in experiment [1] was inactive.

Turning to `CCCCCCCCCCCCOS(=O)(=O)O`, the figures for the AC50 in experiment [2], in [3] and in [4] were 25 µM (active), 16.4 µM (active) and 25 µM (active), respectively.

In the case of `CN(C)c1ccc(C(=C2C=CC(=[N+](C)C)C=C2)c2ccccc2)cc1`, in experiment [5], the molecule was called inactive.

Consider `N=C(N)c1ccc(OCCCCCOc2ccc(C(=N)N)cc2)cc1`, for which the AC50 is 3.18 µM (active) in [2]; 23.2 µM (active) in [6]; 20.4 µM (active) in experiment [7]; 7.57 µM (active) in experiment [3]; 21.9 µM (active) in experiment [8]. Moreover, the result in experiment [9] was inactive.

For `CCCCc1oc2ccccc2c1C(=O)c1cc(I)c(OCCN(CC)CC)c(I)c1`, the AC50 in experiment [2] is 6.72 µM (active); in experiment [4] it was 18.9 µM (active); in experiment [10], 0.59 µM (active).

For the molecule `CN(Cc1cnc2nc(N)nc(N)c2n1)c1ccc(C(=O)N[C@@H](CCC(=O)O)C(=O)O)cc1`, the half-maximal activity concentration (AC50) was 9.68 µM (active) in experiment [5] and 22 µM (active) in experiment [9]. Also, the molecule was classed as inactive in [3] and in [1].

As to `Cc1[nH]nc2c1N=C(c1ccccc1Cl)c1cc([N+](=O)[O-])ccc1N2`, in experiment [3], the result was inactive.
